Reference: the supplement of paper PMC10646978
± gives the standard deviation.

What was measured:
Settings in all cases: modulator concentration 10 µM
[1] = test system: RAW-Dual (murine macrophage reporter line); test: NF-kB reporter (SEAP) activity fold change vs agonist alone; higher = enhanced NF-kB activity
Outline: (§1)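 RAW-Dual murine macrophage reporter cells were seeded at 50 000 per well in 384-well plates and pre-incubated 1 hour at 37 °C with compound pin-transferred to 10 μM final. After 1 hour, a PRR agonist was added and cells incubated overnight. Supernatant NF-κB (SEAP, QUANTI-Blue, 620 nm absorbance) and IRF (Lucia luciferase, QUANTI-Luc, luminescence) signals were divided by the mean agonist-only control on the same plate to give fold change. Two replicate plates were averaged, with errors by propagation.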

[2] = test system: RAW-Dual (murine macrophage reporter line); test: IRF reporter (Lucia luciferase) activity fold change vs agonist alone; higher = enhanced IRF activity
Outline: as §1

[3] = test system: RAW-Dual (murine macrophage reporter line); test: viability score (confluency relative to resting cells, overnight) (fraction); higher = more viable, active = viable (0.7 or more)
Outline: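 RAW-Dual macrophages in 384-well plates were exposed overnight to compound at 10 μM final. Confluency was imaged with IncuCyte, and two confluency masks were generated with IncuCyte software over all imaged wells. The viability score is confluency expressed relative to resting cells. Compounds were called viable if both masks exceeded 70% of resting cells.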

[4] = agonist: CpG ODN 1826 0.5 ug/mL

Structure (SMILES)	NF-kB reporter [1, 4]	NF-kB reporter ([1]; agonist: LPS 0.1 ug/mL)	NF-kB reporter ([1]; agonist: MPLA […])	IRF reporter ([2]; agonist: 3'3'-cGAMP 10 ug/mL)	IRF reporter ([2]; agonist: LPS 0.1 ug/mL)	IRF reporter ([2]; agonist: MPLA […])	viability score [3]
O=C(CSC1CC(=O)N(c2ccc(C(=O)O)cc2)C1=O)Nc1ccc(Cl)cc1 (configuration not stated)	0.921 ± 0.11	0.931 ± 0.16	1.05 ± 0.046	0.396 ± 0.085	0.99 ± 0.045	0.982 ± 0.12	1 (active)
CCCCCN(CCCCC)C(=O)C(CCC(=O)[O-])NC(=O)c1ccc(Cl)c(Cl)c1 (configuration not stated) [Prestw-915]	1.02 ± 0.064	0.954 ± 0.096	0.901 ± 0.064	1.1 ± 0.073	1.55 ± 0.17	1.29 ± 0.14	0.832 (active)
COc1cccc(CC(=O)N2CCC(Oc3ccc4ccccc4n3)C2)c1 (configuration not stated)	0.762 ± 0.04	1.18 ± 0.14	1 ± 0.077	0.938 ± 0.056	1.18 ± 0.14	1.24 ± 0.25	1 (active)
Cc1cccc(OCC(=O)Nc2cccc([N+](=O)[O-])c2)c1C	0.982 ± 0.16	1.17 ± 0.14	1.03 ± 0.11	0.947 ± 0.028	1.21 ± 0.23	1.24 ± 0.21	0.974 (active)
CCC(C)(C)C(=O)Nc1ccc(C(C)=O)cc1	0.962 ± 0.076	1.03 ± 0.068	0.953 ± 0.045	0.909 ± 0.13	1.02 ± 0.14	1.11 ± 0.22	1 (active)
O=C(Cc1ccc(F)cc1F)N1CCC(n2c(=O)[nH]c3ccccc3c2=O)CC1	1.01 ± 0.06	1.15 ± 0.088	0.997 ± 0.026	0.878 ± 0.033	1.07 ± 0.061	1.03 ± 0.12	1 (active)
CC1=C(C(=O)Nc2cccc(C)n2)C(c2cccs2)C2=C(CC(C)(C)CC2=O)N1 (configuration not stated)	1.03 ± 0.18	1.09 ± 0.14	0.869 ± 0.069	0.913 ± 0.027	1.2 ± 0.12	1.25 ± 0.16	1 (active)
O=C(c1cc2cc(F)ccc2s1)N1CCc2ncncc2C1	1.05 ± 0.099	1.03 ± 0.083	0.898 ± 0.063	0.927 ± 0.064	1.23 ± 0.14	1.12 ± 0.3	1.01 (active)
CCCCCCOc1ccc(N2C(=O)CC(SC(=Nc3ccccc3)Nc3ccccc3)C2=O)cc1 (configuration not stated)	0.968 ± 0.08	1.07 ± 0.073	0.856 ± 0.05	0.937 ± 0.036	1.45 ± 0.092	1.23 ± 0.25	0.996 (active)
O=C(NCCc1cn2ccccc2n1)c1ccccc1Br	0.964 ± 0.069	0.943 ± 0.12	1.03 ± 0.056	1 ± 0.048	1.2 ± 0.25	1.24 ± 0.32	0.975 (active)
CCc1ccccc1N(CC(=O)Nc1ccc(Cl)cc1C)S(C)(=O)=O	0.842 ± 0.087	1.05 ± 0.068	0.893 ± 0.047	0.88 ± 0.12	1.08 ± 0.14	0.876 ± 0.18	1 (active)
O=C1[C@H](CC[C@H](O)c2ccc(F)cc2)[C@@H](c2ccc(O)cc2)N1c1ccc(F)cc1	1.11 ± 0.11	1.05 ± 0.051	1.29 ± 0.12	0.927 ± 0.063	0.98 ± 0.084	1.21 ± 0.11	0.97 (active)
CC(C)(C)C1=CC2(C=C(C(C)(C)C)C1=O)Nc1cccc3cccc(c13)N2	0.874 ± 0.12	1.08 ± 0.062	0.96 ± 0.075	0.754 ± 0.037	1.17 ± 0.11	0.942 ± 0.078	1.01 (active)
COc1ccc(S(=O)(=O)N(CC(=O)Nc2ccccc2Br)c2ccc(C)cc2)cc1OC	0.735 ± 0.067	0.773 ± 0.076	0.864 ± 0.041	0.858 ± 0.086	1.04 ± 0.11	1.1 ± 0.17	1 (active)
O=C(Nc1ccc(-c2cn3ccsc3n2)cc1)C1CCCC1	1.14 ± 0.09	1.1 ± 0.15	1.37 ± 0.13	0.69 ± 0.027	1.23 ± 0.18	1.38 ± 0.23	0.962 (active)
CCCNS(=O)(=O)Nc1ncnc(OCCOc2ncc(Br)cn2)c1-c1ccc(Br)cc1	0.775 ± 0.21	0.995 ± 0.074	1.16 ± 0.1	0.417 ± 0.047	0.383 ± 0.083	0.465 ± 0.062	0.953 (active)
COc1ccc(C(C)(C#N)CC#N)cc1 (configuration not stated)	1.11 ± 0.089	0.941 ± 0.1	1.04 ± 0.1	1.06 ± 0.035	1.29 ± 0.19	1.47 ± 0.31	1.03 (active)
CCn1nccc1C(=O)N1CCN(S(C)(=O)=O)CC1	1.02 ± 0.066	0.929 ± 0.092	0.991 ± 0.028	1.01 ± 0.069	0.994 ± 0.061	0.847 ± 0.13	1 (active)
COc1ccc(Cl)cc1S(=O)(=O)NCc1ccccn1	1.11 ± 0.07	0.901 ± 0.1	0.986 ± 0.026	1.01 ± 0.059	1.01 ± 0.1	0.936 ± 0.15	0.996 (active)
COc1ccc(C=C2C(=O)N(c3ccc(C(=O)O)cc3)N=C2C)cc1	0.794 ± 0.082	0.977 ± 0.072	1.02 ± 0.092	0.934 ± 0.052	1.22 ± 0.099	1.21 ± 0.17	1.01 (active)
CC1CN(Cc2ccccn2)CCC1=O (configuration not stated)	0.988 ± 0.11	0.993 ± 0.064	1.03 ± 0.062	0.978 ± 0.027	1.58 ± 0.23	1.17 ± 0.12	1.01 (active)
Ic1cccc(Cn2nnc(-c3ccccc3)n2)c1	0.76 ± 0.06	0.98 ± 0.048	1.38 ± 0.15	0.872 ± 0.04	1.28 ± 0.12	1.51 ± 0.18	1.01 (active)
COc1ccc(OC)c(CN2CCCC(O)C2)c1 (configuration not stated)	1.19 ± 0.075	1.01 ± 0.081	0.942 ± 0.027	0.963 ± 0.055	1.07 ± 0.061	1.06 ± 0.1	1 (active)
CN(C)CC(c1ccc(O)cc1)C1(O)CCCCC1.O=C(O)CCC(=O)O (configuration not stated)	0.101 ± 0.0077	0.562 ± 0.045	0.531 ± 0.031	0.913 ± 0.075	1.29 ± 0.29	1.18 ± 0.36	0.633 (inactive)
O=C(CCC(=O)OCC(=O)c1cccs1)Nc1ccc(Oc2ccccc2)cc1	0.756 ± 0.064	0.842 ± 0.054	1.04 ± 0.12	0.995 ± 0.05	1.22 ± 0.085	1.38 ± 0.13	1 (active)
OC1C=C2CCN3Cc4cc5c(cc4C(C1O)C23)OCO5 (configuration not stated)	1.1 ± 0.099	0.352 ± 0.029	1.35 ± 0.14	0.678 ± 0.062	0.751 ± 0.072	1.04 ± 0.19	0.71 (active)
